The values that follow come from PubChem BioAssay (NCATS).

Calls of active or inactive are those of the source. Calls follow the shape of the dose curve; as a rule, active = well fitted curve in the direction sought with a large enough effect; inconclusive = small, poorly fitted or top-dose-only effect, or another doubt; inactive = no such curve, though single readings can be large or run the other way.

Chain of Hexokinase-4 (Homo sapiens) + Glucokinase regulatory protein (Homo sapiens) (P35557 whole entry, looked up): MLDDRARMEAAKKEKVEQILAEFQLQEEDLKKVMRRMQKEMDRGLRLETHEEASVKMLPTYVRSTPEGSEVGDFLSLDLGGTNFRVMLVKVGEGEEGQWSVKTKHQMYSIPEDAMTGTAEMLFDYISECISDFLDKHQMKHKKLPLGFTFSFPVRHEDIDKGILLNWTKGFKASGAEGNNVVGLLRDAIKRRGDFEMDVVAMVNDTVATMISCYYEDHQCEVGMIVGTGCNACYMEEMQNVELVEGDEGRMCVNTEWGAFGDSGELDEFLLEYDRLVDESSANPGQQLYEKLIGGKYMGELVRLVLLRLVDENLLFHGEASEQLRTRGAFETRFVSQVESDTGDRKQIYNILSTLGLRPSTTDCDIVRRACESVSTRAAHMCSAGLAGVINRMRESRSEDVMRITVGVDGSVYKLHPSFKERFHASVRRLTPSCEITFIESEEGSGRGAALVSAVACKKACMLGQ
Chain of Hexokinase-4 (Homo sapiens) + Glucokinase regulatory protein (Homo sapiens) (Q14397 whole entry, looked up): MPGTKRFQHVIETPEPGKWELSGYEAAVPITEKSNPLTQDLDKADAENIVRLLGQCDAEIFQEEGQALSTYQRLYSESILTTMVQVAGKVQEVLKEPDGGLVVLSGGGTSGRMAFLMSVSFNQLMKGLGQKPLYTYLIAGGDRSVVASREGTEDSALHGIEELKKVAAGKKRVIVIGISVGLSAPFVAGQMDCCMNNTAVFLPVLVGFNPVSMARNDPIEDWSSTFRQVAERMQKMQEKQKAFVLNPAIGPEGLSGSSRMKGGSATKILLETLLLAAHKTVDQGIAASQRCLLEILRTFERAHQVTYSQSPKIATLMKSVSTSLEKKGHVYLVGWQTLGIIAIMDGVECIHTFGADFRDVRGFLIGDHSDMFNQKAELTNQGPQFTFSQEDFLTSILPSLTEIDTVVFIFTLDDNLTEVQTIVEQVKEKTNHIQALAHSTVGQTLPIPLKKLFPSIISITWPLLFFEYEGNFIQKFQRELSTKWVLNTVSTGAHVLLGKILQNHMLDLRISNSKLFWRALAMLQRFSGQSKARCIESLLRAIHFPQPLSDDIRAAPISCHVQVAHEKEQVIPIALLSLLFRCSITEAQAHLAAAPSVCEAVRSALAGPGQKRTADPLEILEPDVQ

This assay has as its target Hexokinase-4 (Homo sapiens) + Glucokinase regulatory protein (Homo sapiens) (UniProt P35557+Q14397). The assay can be described thus: qHTS assay for inhibitors of recombinant human GCK-GKRP interaction: ADP-Glo assay (AID 743206). The conditions noted are these: ADP-Glo luminescence, 60 min, 0% = vehicle-only wells with enzyme present; series mostly up to 76.9 µM. From the text: Glucokinase (GCK) is a glucose sensor in hepatocytes and pancreatic beta-cells. Hepatic GCK is regulated by glucokinase regulatory protein (GKRP), which is predominantly localized to the liver. GKRP binds to GCK inhibiting its activity in the fasting state while in the presence of glucose the GKRP is displaced. There is an additional layer of regulation by fructose 1-phosphate and fructose 6-phosphate, which inhibit and enhance the GCK-GKRP interaction, respectively. GCK plays a role in glucose homeostasis and there is an interest in the development of strategies to activate GCK to lower blood glucose levels in type 2 diabetes. To date the majority of effort has focused on direct activation of GCK and the assays developed herein look to activate GCK by inhibiting its binding to GKRP. A compound that inhibits the interaction of GCK with GKRP could be important for the treatment of diabetes and can also be used as a tool compound to further elucidate GCK-GKRP biology. To that end, we have developed a sensitive HTS biochemical assay where in GCK activity is coupled to luciferase to interrogate the GCK-GKRP interaction. This assay was screened against a small compound library to look for modulators of activity.
2 uL of 15 nM GST-GCK and 15 nM FLAG-GKRP proteins with 2 uM S6P (columns 1-2, 4-48; Millipore, Billerica, MA) are dispensed into Greiner, white solid-bottom 1536-well assay plates; columns 3 receive buffer without GCK as a control for maximum inhibition. Compounds (23 nL) are then transferred via Kalypsys pin tool equipped with 1536-pin array (10 nL slotted pins, V&P Scientific, San Diego, CA). The library compounds are in columns 5-48 and columns 1-4 serve as controls with DMSO in columns 1 and 3 and 26 mM 1:1.5 fold serial of gluckokinase activator (GKA-EMD) in column 2 and 26 mM of the glucokinase activator (GKA-EMD) in column 4. Following addition of compound, 1 uL of ATP […] is added, and the plate is incubated for 60 minutes at room temperature. The amount of ADP is then quantified by the ADP-Glo Kit (Promega, Madison, WI). First, 2 uL of the first kit reagent is added, and the reaction is incubated for 45 minutes; then, 4 uL of the second kit reagent are added and the reaction is incubated for 30 minutes at which time the luminescence is read on a Viewlux plate reader (Perkin-Elmer, Waltham, MA). The final concentration of reagents in the reaction are 0.4 mM ATP, 25 mM Hepes pH 7.6, 25 mM KCl, 2 mM MgCl2, 1 mM DTT, 0.025% BSA, 0.01% Tween 20, 5 mM glucose. Data are normalized to DMSO-treated control columns with (maximum signal) and without (minimum signal) enzyme.
With `O=C(O)Cc1cnc[nH]1`, the outcome was inactive.

Regarding `O=C1CCCN1CC#CCN1CCCC1`, the result was inactive.

`C[C@@H](N)Cc1cnc[nH]1`: the outcome was inactive.

In the case of `Oc1ccc2c3c1O[C@H]1c4[nH]c5c(c4C[C@@]4(O)[C@@H](C2)N(CC2CC2)CC[C@]314)C[C@@]1(O)[C@H]2Cc3ccc(O)c4c3[C@@]1(CCN2CC1CC1)[C@H]5O4`, the result was inactive.

With `C[N+]1(C)C2CCC1CC(OC(=O)C(CO)c1ccccc1)C2` (stereo not given), the outcome was inactive.

Turning to `Cn1cnc(CCN)c1`, the outcome was inactive.

As for `CCCN(CCC)[C@@H]1CCc2ccc(O)cc2C1`, the result was inactive.

Take `COc1cc(C(O)CN)ccc1O` (stereo not given): the outcome was inactive.

Turning to `CC(C)Oc1cccnc1N(C)C1CCN(Cc2ccccc2)CC1`, the result was inactive.

With `NC1CCc2cc(O)c(O)cc2C1` (stereo not given), the outcome was inactive.

As to `C[C@]12N[C@H](Cc3ccccc31)c1ccccc12`, the result was inactive.

`CC(Cc1ccc(O)cc1)NCC(O)c1cc(O)cc(O)c1` (stereo not given): the outcome was inactive.

As to `C[C@]12CCC3C(CC[C@H]4C[C@H](O)CC[C@]34C)C1CC[C@@H]2C(=O)CO` (stereo not given in full), the result was inactive.

Regarding `CNCCc1c[nH]c2ccc(O)cc12`, the outcome was inactive.

As for `O=C(O)CC[N+](=O)[O-]`, the outcome was inactive.

Regarding `Cc1nccc2c1[nH]c1ccccc12`, the result was inactive.

Take `CS(=N)(=O)CC[C@H](N)C(=O)O` (stereo not given in full): the outcome was inactive.

Take `Cc1c(C(=O)c2cccc3ccccc23)c2cccc3c2n1[C@H](CN1CCOCC1)CO3`: the outcome was inactive.

Regarding `O=C(Cc1ccc(Cl)c(Cl)c1)N1CCCCC1CN1CCCC1` (stereo not given), the result was inactive.

As to `CC(=O)[C@H]1CCC2C3CC[C@H]4C[C@H](O)CC[C@]4(C)C3CC[C@@]21C` (stereo not given in full), the outcome was inactive.

Consider `CN1C2CCC1CC(OC(=O)c1cc(Cl)cc(Cl)c1)C2` (stereo not given), for which the outcome was inactive.

For `c1ccc2sc(C3(N4CCCCC4)CCCCC3)cc2c1`, the result was inactive.

Take `C#CCOC(=O)C1=CCCN(C)C1`: the outcome was inactive.

On to `CC1=NN=C(c2ccc(N)cc2)c2cc3c(cc2C1)OCO3`, for which the result was inactive.

Regarding `NC(N)=NOCCC(N)C(=O)O` (stereo not given), the outcome was inactive.

In the case of `C=CCN1CC[C@]23CCCCC2[C@H]1Cc1ccc(O)cc13` (stereo not given in full), the result was inactive.

In the case of `NC(CCP(=O)(O)O)C(=O)O` (stereo not given), the outcome was inactive.

As for `C[C@@H]1O[C@H](C[N+](C)(C)C)C[C@H]1O`, the outcome was inactive.

Consider `NC1CC1c1ccccc1` (stereo not given), for which the outcome was inactive.

Turning to `CN[C@@H]1C[C@@H](c2ccc(Cl)c(Cl)c2)c2ccccc21`, the outcome was inactive.

For the compound `COC(=O)[C@@H](N)CCCN=C(N)N[N+](=O)[O-]`, the outcome was inactive.

For the compound `CCCN1CCO[C@@H]2c3cc(O)ccc3OC[C@H]21`, the outcome was inactive.

Consider `CCCN1CCC[C@H](c2cccc(O)c2)C1`, for which the outcome was inactive.

Take `CC(=O)NCCc1c[nH]c2ccccc12`: the result was inactive.

For the compound `O=C(O)[C@@H]1CCN1`, the outcome was inactive.

For `NC(=NCCC[C@H](N)C(=O)O)N[N+](=O)[O-]`, the outcome was inactive.

Turning to `S=C(NC1CCCCC1)N1CCC(c2cnc[nH]2)CC1`, the outcome was inactive.

Regarding `NCCc1c[nH]c2ccc(O)cc12`, the outcome was inactive.

`NC(CP(=O)(O)O)C(=O)O` (stereo not given): the result was inactive.

Turning to `O=C(N[C@H]1CN2CCC1CC2)c1ccc(Cl)cc1`, the result was inactive.
